Values without a mark were called inactive. Entries that show only a call come without a potency. The source made the active and inactive calls. Calls follow the shape of the dose curve; as a rule, active = well fitted activation curve with a large enough effect in the repeat runs; inconclusive = weak or mixed curves; inactive = flat fitted curve, though single readings scatter.
test: A CellTox Green Cytotoxicity Assay to monitor cytotoxicity in HepG2 cells - 0 hour (AID 1224882); conditions: CellTox Green fluorescence; series mostly up to 76.8 µM; also: nearly all actives have a fitted effect of over 35% in size
Source text: National Center for Advancing Translational Sciences [NCATS]
NIH Chemical Genomics Center [NCGC]
U.S. Environmental Protection Agency [EPA]
National Institutes of Environmental Health Sciences [NIEHS]
National Toxicology Program [NTP]
Cell-based models are critical for drug discovery. Determining the natural cytotoxic effects resulting from test compounds is an essential research activity. A CellTox Green Cytotoxicity Assay to monitor cytotoxicity in real time of continues cell culture during 40 hours of the compound treatment was used to screen Tox21 10K library compounds in HepG2 cells. CellTox Green Cytotoxicity Assay is a nonlytic, homogeneous, biofluorescent method to measure cytotoxicity in cell culture after experimental manipulation. The assay system uses a proprietary asymmetric cyanine dye that is excluded from viable cells but preferentially stains the dead cell's DNA. […] Viable cells produce no appreciable increases in fluorescence. Therefore, the fluorescence signal produced by the binding interaction with dead cell DNA is proportional to cytotoxicity.
The mixture of HepG2 cell suspension and reagents were dispensed at 600cells/6 ul/well in 1536-well tissue culture treated black solid bottom plates using a Multidrop dispenser. After the assay plates were incubated at a 37 C/5% CO2 incubator for 5 hours, 23 nL of compounds dissolved in DMSO, positive and negative controls was transferred to the assay plate by a pintool work station. The plates were incubated at 37 C for 40 hours. The fluorescence intensity were measured at 0h, 8h, 16h, 24h, 32h and 40h time points using ViewLux plate reader during compound treatment.
Potency is read from the fitted curve at half-maximal effect.

| Compound | cytotoxicity | Potency |
| --- | --- | --- |
| NCC(CC(=O)O)c1ccc(Cl)cc1 (stereo not given) | 0.813% [at 0.29 µM] | – |
| O=S1OC[C@@H]2[C@H](CO1)[C@]1(Cl)C(Cl)=C(Cl)[C@@]2(Cl)C1(Cl)Cl (stereo not given in full) | – | inactive |
| CCCCCCCCCCOC(=O)c1ccccc1C(=O)OCCCCCCCCCC | – | inactive |
| O=[Se]=O | – | inactive |
| O=S1(=O)OC(c2cc(Br)c(O)c(Br)c2)(c2cc(Br)c(O)c(Br)c2)c2ccccc21 | – | inactive |
| COCC(C)N(C(=O)CCl)c1c(C)csc1C (stereo not given) | – | inactive |
| CCOC(=O)CBr | – | inactive |
| Cc1ccccc1CCl | – | inactive |
| COc1c(C(C)(C)C)cc([N+](=O)[O-])c(C)c1[N+](=O)[O-] | – | inactive |
| ClCc1cccc(Cl)c1 | – | inactive |
| CC1C(=O)C[C@]2(C(C)C)C[C@H]12 (stereo not given in full) | – | inactive |
| CC(c1ccc(O)cc1)(c1ccc(O)cc1)c1ccc(O)cc1 | – | inactive |
| C[C@H]1CNCCc2ccc(Cl)cc21 | – | inactive |
| C[C@]12CC[C@H]3[C@@H](CCC4=CC(=O)CC[C@@H]43)[C@@H]1CC[C@@H]2OC(=O)CCC1CCCCC1 | – | inactive |
| Cn1cc[n+](C)c1 (tested in a mixture with another compound) | – | inactive |
| O=C(OC1CCCCC1)c1ccccc1C(=O)OC1CCCCC1 | – | inactive |
| CCC(Br)(CC)C(=O)NC(N)=O | – | inactive |
| Nc1ccc(N=Nc2ccc(-c3ccc(N=Nc4c(S(=O)(=O)O)cc5cc(S(=O)(=O)O)c(N=Nc6ccccc6)c(O)c5c4N)cc3)cc2)c(N)c1 | – | inactive |
| CC(C)(C)c1cc([N+](=O)[O-])cc([N+](=O)[O-])c1O | – | inactive |
| CC(=O)[C@H]1CC[C@H]2[C@@H]3CC[C@H]4C[C@](C)(O)CC[C@]4(C)[C@H]3CC[C@]12C | – | inactive |

| Compound | cytotoxicity | Potency |
| --- | --- | --- |
| O=C(CCl)c1ccc(Cl)cc1Cl | – | inactive |
| CCCN(CCC)c1c([N+](=O)[O-])cc(S(C)(=O)=O)cc1[N+](=O)[O-] | – | inactive |
| O=C(O)COc1ccc(Cl)cc1 | – | inactive |
| CN1C(=O)NC(=O)C(C)(C2=CCCCC2)C1=O (stereo not given) | – | inactive |
| CCOP(=O)(OCC)SCCSCC | – | inactive |
| O=C(Nc1ccccc1)Nc1cnns1 | – | inactive |
| CCc1ccc(C(=O)NN(C(=O)c2cc(C)cc(C)c2)C(C)(C)C)cc1 | – | inactive |
| CC(=O)c1cc2c(cc1C)C(C)(C)C(C)CC2(C)C (stereo not given) | – | inactive |
| O=C(O)C(F)(F)C(F)(F)C(F)(F)C(F)(F)C(F)(F)C(F)(F)C(F)(F)C(F)(F)C(F)(F)F | – | inactive |
| COc1nn(C(=O)NS(=O)(=O)c2ccccc2OC(F)(F)F)c(=O)n1C | – | 39.9 µM (active) |
| COC(N)=O | – | inactive |
| O=C(CBr)Nc1ccc(Cl)cc1C(=O)c1ccccc1F | – | inactive |
| CCCCCCCCOC(=O)c1ccc(C(=O)OCCCCCCCC)c(C(=O)OCCCCCCCC)c1 | – | inactive |
| CC(C)(Cl)[N+](=O)[O-] | – | inactive |
| c1ccoc1 | – | inactive |
| c1ccc(C2CC2)c(OCC2=NCCN2)c1 | – | inactive |
| C(=NC1CCCCC1)=NC1CCCCC1 | – | inactive |
| CCOP(=S)(OCC)SCn1nnc2ccccc2c1=O | – | inactive |
| CCn1cc[n+](C)c1 | – | inactive |
| CCCCC(O)(Cn1cncn1)c1ccc(Cl)cc1Cl (stereo not given) | – | inactive |

Source: PubChem BioAssay (Tox21)
